Source: publication PMC5540273 (PLoS ONE, 2017)
Where two headings read alike, the source gives them in different places.

How the values were obtained:
CDK8 = details: concentration: 1 μM, replicates: in singlicate; n = 1
CDK9 = details: concentration: 1 μM, replicates: in singlicate; n = 1
CDKL1 = details: concentration: 1 μM, replicates: in singlicate; n = 1
CDKL2 = details: concentration: 1 μM, replicates: in singlicate; n = 1
CDKL3 = details: concentration: 1 μM, replicates: in singlicate; n = 1
CDKL5 = details: concentration: 1 μM, replicates: in singlicate; n = 1
CHEK1 = details: concentration: 1 μM, replicates: in singlicate; n = 1
CHEK2 = details: concentration: 1 μM, replicates: in singlicate; n = 1
CIT = details: n = 1
CLK1 = details: concentration: 1 μM, replicates: in singlicate; n = 1
[1] = concentration: 1 μM, replicates: in singlicate
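Note: KINOMEscan kinase panel screen.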

| SMILES | %Inh (CDK8) [%] | %Inh (CDK9) [%] | %Inh (CDKL1) [%] | %Inh (CDKL2) [%] | %Inh (CDKL3) [%] | %Inh (CDKL5) [%] | %Inh (CHEK1) [%] | %Inh (CHEK2) [%] | %Inh (CIT; [1]) [%] | %Inh (CLK1) [%] | %Inh (CIT; 1 µM) [%] |
| --- | --- | --- | --- | --- | --- | --- | --- | --- | --- | --- | --- |
| CCn1c(-c2nonc2N)nc2c(C#CC(C)(C)O)nc(OC[C@H](N)c3ccccc3)cc21 [GSK943949] | 4 | 0 | 0 | 0 | 0 | 12 | 0 | 0 | 61 | 24 |  |
| Cc1ccc(C(=O)N2CC[C@@H](O)C2)cc1-n1c(C)cc(OCc2ccc(F)cc2F)c(Br)c1=O | 0 | 1 | 14 | 0 | 1 | 0 | 0 | 6 | 6 | 5 |  |
| Cl.c1ccc(-c2ccc3c(Nc4ccc5[nH]ccc5c4)ccnc3c2)nc1 [GW440138] | 45 | 0 | 0 | 7 | 0 | 0 | 0 | 34 | 0 | 20 |  |
| C[C@@H]1CC[C@@H](C(=O)Nc2ccccc2)CN1c1cc(-c2ccc3c(N)n[nH]c3c2)nc(N)n1 [GSK2286062] | 19 | 4 | 0 | 7 | 0 | 0 | 0 | 26 | 8 | 14 |  |
| COc1ccc(Nc2nccc(NCCNC(=O)c3cc4ccccc4s3)n2)cc1 [GSK1379896] | 15 | 0 | 0 | 23 | 0 | 0 | 0 | 0 | 5 | 20 |  |
| Cn1cc(-c2[nH]c3cc(NC(=O)[C@H](N)C4CCCCC4)cc4c3c2C=NNC4=O)cn1 | 0 | 0 | 16 | 0 | 18 | 0 | 98.4 | 96.6 | 97.5 | 56 |  |
| CSc1cccc2c(-c3ccncn3)c(-c3ccc(F)cc3)nn12 [GW514786] | 37 | 0 | 6 | 31 | 0 | 3 | 81 | 0 | 79 | 18 |  |
| CC(C)(C)c1ccc2nccc(Nc3cccc(O)c3)c2c1 [GW856795] | 68 | 0 | 8 | 0 | 19 | 0 | 74 | 0 | 21 | 17 |  |
| Cl.NC(=O)c1cccc(Nc2nccc(Nc3ccc(Oc4c(Cl)cccc4Cl)c(Cl)c3)n2)c1 [GW659009] | 18 | 0 | 0 | 15 | 0 | 0 | 1 | 0 | 9 | 46 |  |
| c1ccc(-c2cnc3nccnn23)cc1 [AH20685] | 49 | 0 | 11 | 0 | 0 | 8 | 0 | 0 | 0 | 4 |  |
| CCc1ccc(-c2ccc3c(c2)-c2c(cnn2C)S(=O)(=O)N3C)cc1 | 0 | 0 | 0 | 0 | 20 | 0 | 0 | 0 | 8 | 22 |  |
| CCS(=O)(=O)c1ccc(OC)c(Nc2nccc(-c3c(-c4cccc(NC(=O)c5c(F)cccc5F)c4)nn4ncccc34)n2)c1 [GSK326180] | 16 | 0 | 6 | 15 | 0 | 0 | 10 | 0 | 8 | 40 |  |
| Nc1ncnc2c1nc(-c1ccccc1)n2-c1ccccc1 [SKF-97293] | 0 | 0 | 3 | 0 | 7 | 14 | 4 | 11 | 11 | 15 |  |
| CC(=O)N1CCN(c2ccc(Nc3nccc(-c4sc(C(C)C)nc4-c4cccc(NS(=O)(=O)c5cccc(Cl)c5)c4)n3)cn2)CC1 [GSK1660437] | 7 | 68 | 31 | 99 | 0 | 73 | 1 | 0 | 71 | 11 |  |
| Fc1ccc(-c2ncn(C3CCNCC3)c2-c2ccnc(Oc3ccc(-c4ccccc4)cc3)n2)cc1 [SB-245391] | 92.8 | 12 | 28 | 0 | 32 | 0 | 0 | 0 | 98.9 | 21 |  |
| CCCCc1nn2ncccc2c1-c1ccnc(Nc2ccc(N3CCN(C)CC3)cc2)n1 [GW684941] | 26 | 0 | 22 | 99.3 | 66 | 0 | 0 | 13 | 30 | 8 |  |
| O=C(Nc1cccc(-c2nn3ccccc3c2-c2ccnc(Nc3cccc(F)c3)n2)c1)c1c(F)ccc(F)c1Cl [GSK357952] | 6 | 0 | 15 | 25 | 0 | 0 | 15 | 0 | 7 | 24 |  |
| Nc1ncc(-c2ccc3nccc(-c4ccncc4)c3c2)cc1S(=O)(=O)N1CCOCC1 [GSK1627798] | 4 | 0 | 0 | 4 | 0 | 0 | 0 | 0 | 7 | 63 |  |
| Cc1ccc(F)c(C(=O)Nc2cccc(-c3nn4ccccc4c3-c3ccnc(Nc4cccc(F)c4)n3)c2)c1F [GSK361061] | 15 | 0 | 2 | 31 | 0 | 5 | 6 | 0 | 9 | 32 |  |

| SMILES | %Inh (CDK8) [%] | %Inh (CDK9) [%] | %Inh (CDKL1) [%] | %Inh (CDKL2) [%] | %Inh (CDKL3) [%] | %Inh (CDKL5) [%] | %Inh (CHEK1) [%] | %Inh (CHEK2) [%] | %Inh (CIT; [1]) [%] | %Inh (CLK1) [%] | %Inh (CIT; 1 µM) [%] |
| --- | --- | --- | --- | --- | --- | --- | --- | --- | --- | --- | --- |
| COc1cc(Nc2nccc(-c3c(-c4cccc(NC(=O)c5c(F)cccc5F)c4)nn4ccccc34)n2)cc(OC)c1OC [GSK323521] | 90 | 0 | 6 | 0 | 13 | 2 | 30 | 0 | 20 | 30 |  |
| CN1CCN(Cc2cccc(-c3ccc4c(Nc5ccc(Oc6ccccc6)cc5)ccnc4c3)c2)CC1 [GW578342] | 30 | 0 | 0 | 0 | 0 | 0 | 0 | 38 | 11 | 11 |  |
| CC(C)c1nc(-c2cccc(NS(=O)(=O)c3c(F)cccc3F)c2F)c(-c2ccnc(Nc3ccc(N4CCOCC4)nc3)n2)s1 [GSK2008607] | 14 | 93 | 54 | 99.3 | 4 | 90.2 | 0 | 60 | 95.1 | 0 |  |
| FC(F)(F)c1ccc(/C=C/c2cncnc2Nc2ccc3[nH]c(Cc4ccccc4)nc3c2)cc1 [GW709199] | 64 | 0 | 42 | 38 | 0 | 0 | 0 | 18 | 55 | 23 |  |
| COc1cc(Nc2nccc(N3CCC(NC(=O)c4cc5ccccc5s4)C3)n2)cc(OC)c1OC (centres unmarked) [GSK1379760] | 38 | 5 | 11 | 43 | 13 | 1 | 0 | 16 | 0 | 4 |  |
| Cc1ccc(C(=O)Nc2ccc(Nc3ccnc4cc(-c5nccs5)ccc34)cc2O)cc1.Cl [GW494702] | 23 | 0 | 0 | 28 | 2 | 0 | 4 | 33 | 36 | 1 |  |
| CN1CCN(CCCNc2nccc(-c3c(-c4ccc(F)cc4)nn4cc(C(F)(F)F)ccc34)n2)CC1 [GW621581] | 19 | 0 | 0 | 21 | 0 | 0 | 10 | 0 | 71 | 21 |  |
| Cn1cc(-c2ccc3c(c2)CCN3C(=O)Cc2cccc(F)c2)c2c(N)ncnc21 [GSK2603358] | 97.8 | 7 | 6 | 43 | 0 | 0 | 5 | 0 | 20 | 18 |  |
| COc1cccc(C2=C(Nc3ccc(Cl)c(C(=O)O)c3)C(=O)NC2=O)c1 [SB-390769] | 0 | 0 | 47 | 25 | 100 | 6 | 0 | 0 | 40 | 12 |  |
| COc1ccc(Nc2nccc(N3CCC(NC(=O)Nc4cccc(OC)c4)C3)n2)cc1 (centres unmarked) [GSK1379742] | 72 | 0 | 0 | 49 | 0 | 0 | 0 | 0 | 14 | 26 |  |
| CN(C)S(=O)(=O)c1cc(-c2ccc3nccc(-c4cccc(S(N)(=O)=O)c4)c3c2)cnc1N [GSK1669921] | 35 | 0 | 77 | 25 | 0 | 12 | 100 | 0 | 16 | 57 |  |
| COC(=O)Nc1nc2cc(Oc3ccc(NC(=O)Nc4cc(C(F)(F)F)ccc4F)cn3)ccc2[nH]1.Cl.Cl [GW681170] | 100 | 0 | 29 | 98.3 | 56 | 0 | 0 | 24 | 100 | 42 |  |
| Cc1cccc(Nc2nc(N[C@H]3CCNC3)ncc2C(N)=O)c1.Cl [GSK2197149] | 0 | 7 | 12 | 7 | 0 | 0 | 52 | 71 | 76 | 51 |  |
| c1ccc(-c2n[nH]cc2Nc2ccnc3ccccc23)nc1 [GW694077] | 30 | 0 | 3 | 31 | 0 | 0 | 0 | 18 | 61 | 98.2 |  |
| COc1cc(Nc2ncc3c(C)nc(-c4cc5ccccc5[nH]4)n3n2)cc(OC)c1OC [GW869516] | 44 | 0 | 46 | 1 | 8 | 0 | 0 | 0 | 100 | 88 |  |
| COc1cccc(-c2ccc3c(NC(=O)C4CC4)n[nH]c3n2)c1 [SB-710903] | 50 | 0 | 0 | 67 | 0 | 0 | 0 | 0 | 5 | 15 |  |
| COc1ccc(-c2coc3ccc(-c4nnc(SCc5ccc(OC)c(C(F)(F)F)c5)o4)cc23)cc1 | 20 | 1 | 11 | 0 | 0 | 1 | 0 | 18 | 0 | 26 |  |
| Clc1ccc(-c2nn3ncccc3c2-c2ccnc(Nc3ccc4c(c3)OCCO4)n2)cc1 [GW829116] | 20 | 0 | 0 | 4 | 0 | 0 | 0 | 2 | 89 | 0 |  |
| CCn1c(-c2nonc2N)nc2c(C#CC(C)(C)O)ncc(OCCCCN)c21.O=C(O)C(F)(F)F.O=C(O)C(F)(F)F [GSK507274] |  |  |  |  |  |  |  |  |  |  | 100 |
